Test results from PubChem BioAssay (NCATS).
Values joined by “and” are separate entries in the source; they are usually repeats but may differ in a detail not shown here. Identical values can stand only once. Records with an inconclusive call do not appear. Active and inactive are the calls of the source. The call rests on the fitted dose curve; in most records, active means well fitted curve in the direction sought with a large enough effect; inconclusive means small, poorly fitted or top-dose-only effect, or another doubt; inactive means no such curve, though single readings can be large; an effect the other way counts as inactive or inconclusive.

Legend:
[1] = qHTS of pediatric cancer cell lines to identify multiple opportunities for drug repurposing: Confirmatory screen for control Hh wild type fibroblast cells (AID 1347121); further: nearly all actives have a fitted effect of over 70% in size
How it was run: (§1)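 Cells (500-1,000/well) in growth media were settled 5 h at 37 degrees C, then given compounds for 48 h. Viability was read as CellTiter-Glo luminescence. Primary runs used MIPE at 11 points (0.78 nM-46 µM) and NPC at 8 points (0.59 nM-46 µM); follow-ups used 11 points.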

[2] = qHTS of pediatric cancer cell lines to identify multiple opportunities for drug repurposing: Confirmatory screen for U-2 OS cells (AID 1347122); further: nearly all actives have a fitted effect of over 65% in size
How it was run: as §1

[3] = qHTS of pediatric cancer cell lines to identify multiple opportunities for drug repurposing: Confirmatory screen for Rh41 cells (AID 1347123);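 further: 48 h compound exposure; nearly all actives have a fitted effect of over 60% in size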
How it was run: as §1

[4] = qHTS of pediatric cancer cell lines to identify multiple opportunities for drug repurposing: Confirmatory screen for Rh18 cells (AID 1347125); further: nearly all actives have a fitted effect of over 55% in size
How it was run: as §1

[5] = qHTS of pediatric cancer cell lines to identify multiple opportunities for drug repurposing: Confirmatory screen for Rh30 cells (AID 1347126); further: nearly all actives have a fitted effect of over 55% in size
How it was run: as §1

[6] = qHTS of pediatric cancer cell lines to identify multiple opportunities for drug repurposing: Confirmatory screen for SK-N-SH cells (AID 1347129);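 further: cells exposed to compound for 48 h before viability read; nearly all actives have a fitted effect of over 60% in size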
How it was run: as §1

[7] = test system: Zika virus NS2B-NS3 protease; assay: Primary screen GU AMC qHTS for Zika virus inhibitors (AID 1347154); further: nearly all actives have a fitted effect of over 70% in size
How it was run: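 Unlinked Zika NS2B hydrophilic domain/NS3 protease domain noncovalent complex (25 nM final) in 10 mM Tris-HCl pH 8.0, 0.01% Tween 20, with AMC peptide substrate. Fluorescence (ex 340, em 450 nm) change over 15 min, room temperature; percent inhibition fitted to 4-parameter Hill equation.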

[8] = qHTS of pediatric cancer cell lines to identify multiple opportunities for drug repurposing: Confirmatory screen for TC32 cells (AID 1347118);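 further: cells exposed to compound for 48 h before the read; nearly all actives have a fitted effect of over 65% in size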
How it was run: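 Measured quantity: luminescence from CellTiter-Glo, reflecting metabolically active TC32 cells following 48 h of compound. Curves came straight from multi-point titrations, with 8 or 11 points in primary and 11 in confirmatory screening.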

[9] = qHTS of pediatric cancer cell lines to identify multiple opportunities for drug repurposing: Confirmatory screen for Saos-2 cells (AID 1347127); further: nearly all actives have a fitted effect of over 60% in size
How it was run: as §1

[10] = qHTS of pediatric cancer cell lines to identify multiple opportunities for drug repurposing: Confirmatory screen for MG 63 (6-TG R) cells (AID 1347119); further: nearly all actives have a fitted effect of over 55% in size
How it was run: as §1

[11] = qHTS of pediatric cancer cell lines to identify multiple opportunities for drug repurposing: Confirmatory screen for BT-37 cells (AID 1347117);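 further: viability measured after 48 h of compound exposure; nearly all actives have a fitted effect of over 55% in size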
How it was run: as §1

[12] = qHTS of pediatric cancer cell lines to identify multiple opportunities for drug repurposing: Confirmatory screen for OHS-50 cells (AID 1347128)
How it was run: as §1

[13] = biological target: Furin (Homo sapiens) (UniProt P09958); assay: Furin counterscreen qHTS for Zika virus inhibitors (AID 1347149); further: nearly all actives have a fitted effect of over 70% in size
Chain of Furin (Homo sapiens) (P09958 whole entry, looked up): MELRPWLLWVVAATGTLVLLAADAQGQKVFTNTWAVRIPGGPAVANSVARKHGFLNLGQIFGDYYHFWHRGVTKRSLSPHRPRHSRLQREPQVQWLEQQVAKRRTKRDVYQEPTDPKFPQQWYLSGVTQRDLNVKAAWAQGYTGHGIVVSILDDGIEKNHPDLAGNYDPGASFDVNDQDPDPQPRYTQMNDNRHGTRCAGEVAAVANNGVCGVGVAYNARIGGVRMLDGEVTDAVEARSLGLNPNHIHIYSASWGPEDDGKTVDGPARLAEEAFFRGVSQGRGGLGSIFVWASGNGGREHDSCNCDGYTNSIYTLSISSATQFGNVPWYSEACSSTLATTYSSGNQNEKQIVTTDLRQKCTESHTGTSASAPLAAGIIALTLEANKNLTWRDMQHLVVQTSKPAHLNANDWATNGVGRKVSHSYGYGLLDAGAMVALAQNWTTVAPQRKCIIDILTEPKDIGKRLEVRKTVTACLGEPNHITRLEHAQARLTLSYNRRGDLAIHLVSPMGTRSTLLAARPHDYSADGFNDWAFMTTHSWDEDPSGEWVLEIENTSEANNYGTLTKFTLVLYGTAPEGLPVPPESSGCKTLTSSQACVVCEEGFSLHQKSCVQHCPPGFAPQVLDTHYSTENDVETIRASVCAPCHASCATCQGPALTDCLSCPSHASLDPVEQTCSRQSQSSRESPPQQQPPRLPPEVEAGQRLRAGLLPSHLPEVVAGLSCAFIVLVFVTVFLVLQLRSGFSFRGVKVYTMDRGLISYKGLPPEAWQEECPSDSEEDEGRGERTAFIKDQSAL
How it was run: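 Counterscreen measures cleavage of 2 microM BOC-RVRR-AMC, below its ~15 microM Km, by 5 nM full-length human furin at pH 7.0 after a 15-min compound preincubation. Inhibition derives from the 15-min fluorescence increase at 37C.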

[14] = test system: Zika virus NS2B-NS3 protease (linked construct); assay: Confirmatory screen NINDS AMC qHTS for Zika virus inhibitors (AID 1347152); further: nearly all actives have a fitted effect of over 70% in size
How it was run: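 IC50s from 4-parameter Hill fits of percent inhibition, based on AMC fluorescence gain (340/450 nm) over 15 min with 10 microM Bz-Nle-KRR-AMC. Enzyme: 1 nM linked NS2B-NS3 in Tris-HCl pH 8.0; 15-min compound preincubation.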

[15] = qHTS of pediatric cancer cell lines to identify multiple opportunities for drug repurposing: Confirmatory screen for RD cells (AID 1347124);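 further: cells exposed to compound for 48 h before viability readout; nearly all actives have a fitted effect of over 65% in size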
How it was run: as §1

[16] = test system: Zika virus NS2B-NS3 protease (unlinked complex); assay: Confirmatory screen GU AMC qHTS for Zika virus inhibitors (AID 1347153); further: nearly all actives have a fitted effect of over 70% in size
How it was run: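 Unlinked enzyme 25 nM, Tris pH 8.0/0.01% Tween 20; cpd 15 min RT, dark; + AMC substrate 10 µM (Km 18.3 µM); 340/450 nm read at t0 and 15 min; % inhibition → 4-param fit.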

[17] = Confirmatory screen GU Rhodamine qHTS for Zika virus inhibitors qHTS (AID 1347157); further: nearly all actives have a fitted effect of over 70% in size
How it was run: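 Unlinked NS2B/NS3, 25 nM; Rhod110 peptide, 1.5 microM; compounds, up to 114 microM. Reaction run 15 min at RT in 10 mM Tris-HCl pH 8.0, 0.01% Tween 20; kinetic fluorescence change fitted with a 4-parameter Hill model.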

[18] = biological target: N-terminal Xaa-Pro-Lys N-methyltransferase 1 (Homo sapiens) (UniProt Q9BV86); assay: qHTS Assay for Inhibitors of N-terminal methyltransferase 1 (NTMT1): LOPAC validation of the NTMT1 SAHH-coupled ThioGlo3 Assay (AID 1347143); details: recombinant NTMT1, SAHH-coupled ThioGlo3 fluorescence
Chain of N-terminal Xaa-Pro-Lys N-methyltransferase 1 (Homo sapiens) (Q9BV86 whole entry, looked up): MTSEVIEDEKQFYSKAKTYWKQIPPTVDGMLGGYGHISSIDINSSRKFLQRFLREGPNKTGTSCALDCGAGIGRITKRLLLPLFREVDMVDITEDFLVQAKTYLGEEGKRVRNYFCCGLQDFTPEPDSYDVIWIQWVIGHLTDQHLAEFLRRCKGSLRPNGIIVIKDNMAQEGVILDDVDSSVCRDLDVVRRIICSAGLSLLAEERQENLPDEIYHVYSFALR
How it was run: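 In this qHTS pilot against the LOPAC set, 125nM NTMT1 met compounds tested at multiple concentrations, and fluorescence was normalized to background.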

[19] = test system: Zika virus NS2B-NS3 protease (unlinked); assay: Optimization of GU AMC qHTS for Zika virus inhibitors: Unlinked NS2B-NS3 protease assay (AID 1347151); details: recombinant ZIKV NS2B-NS3 protease, fluorogenic AMC substrate; further: nearly all actives have a fitted effect of over 80% in size
How it was run: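 Fluorescence gain (340/450 nm) over 15 min at room temperature, ~20% conversion, gave percent inhibition fitted to a 4-parameter Hill equation; enzyme was unlinked NS2B-NS3 (25 nM final), pH 8.0 Tris buffer.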

Measured: Potency
Potency means the concentration at half of the fitted maximal effect.

CC(C)(C)NC(=O)[C@H]1CN(Cc2cccnc2)CCN1C[C@@H](O)C[C@@H](Cc1ccccc1)C(=O)N[C@H]1c2ccccc2C[C@H]1O
inactive: [1] | [4] | [6] | [7]
active: [2] 23.3 µM | [3] 20.8 µM | [5] 18.5 µM

NC(=O)c1c(OCc2c(F)cc(Br)cc2F)nsc1NC(=O)NCCCCN1CCCC1
inactive: [7]

C=C1C(=CC=C2CCC[C@]3(C)[C@@H]([C@H](C)C=C[C@H](C)C(C)C)CC[C@@H]23)C[C@@H](O)C[C@@H]1O
inactive: [4] | [9] | [6] | [7]
active: [8] 23.3 µM

Cc1ccc2nc(NC(=O)CSc3nc4c(c(=O)n3-c3ccccc3)SCC4)sc2c1
inactive: [4] | [5] | [9]
active: [8] 8.27 µM | [10] 5.22 µM | [3] 20.8 µM

CN(C)CCCN=c1c2ccccc2n(C)c2[nH]c(=O)n(C)c(=O)c12
inactive: [10] | [1] | [2] | [9] | [6] | [7]
active: [11] 18.5 µM | [3] 23.3 µM

Cc1cn(-c2cc(NC(=O)c3ccc(C)c(Nc4nccc(-c5cccnc5)n4)c3)cc(C(F)(F)F)c2)cn1
active: [11] 16.5 µM | [3] 11.7 µM | [5] 20.8 µM | [12] 18.5 µM | [6] 18.7 µM
inactive: [7]

CCOC(=O)C1=C(C)NC2=C(C(=O)CC(C)(C)C2)C1c1ccc(-c2ccccc2)cc1 (stereo not given)
active: [13] 19.2 µM | [14] 17.1 µM | [7] 17.1 µM

Cc1nc2ccc(CN(C)c3ccc(C(=O)N[C@@H](CCC(=O)O)C(=O)O)s3)cc2c(=O)[nH]1
inactive: [2] | [3] | [4] | [9] | [12] | [6] | [7]
active: [8] 0.0522 µM

CC(C)(C)c1cc(C(C)(C)C)c(NC(=O)c2c[nH]c3ccccc3c2=O)cc1O
active: [15] 29.3 µM | [9] 16.5 µM
inactive: [5]

O=C(Nc1cc(C(F)(F)F)cc(C(F)(F)F)c1)c1cc(Cl)ccc1O
active: [11] 1.85 µM | [8] 2.93 µM | [4] 3.69 µM | [9] 1.65 µM | [12] 0.928 µM | [6] 3.72 µM | [13] 55.5 µM | [14] 49.4 µM | [16] 49.4 µM | [17] 4.94 µM
inactive: [7]

CC(C)c1ccccc1Cc1cc(C(=O)Nc2ccc(S(=O)(=O)c3ccccc3C(C)(C)C)cc2)c(O)c(O)c1O
inactive: [13] | [14] | [16]
active: [7] 17.1 µM

CC(C)CC(=O)Nc1n[nH]c2c1CN(C(=O)C1CCN(C)CC1)C2(C)C
active: [2] 16.5 µM | [3] 1.31 µM | [15] 6.57 µM | [12] 5.85 µM | [6] 4.18 µM
inactive: [1] | [4] | [5] | [7]

C=CC(=O)Nc1cccc(Oc2nc(Nc3ccc(N4CCN(C)CC4)cc3)ncc2Cl)c1
active: [8] 1.17 µM | [10] 2.93 µM | [1] 20.8 µM | [2] 2.61 µM | [3] 2.61 µM | [9] 2.93 µM | [12] 5.22 µM | [6] 2.96 µM
inactive: [7]

Nc1ccc(S(=O)(=O)Nc2ncccn2)cc1
inactive: [7]

Cc1cn2c(-c3cn[nH]c3)cnc2c(Nc2ccc(C(=O)N3CCNCC3)cc2F)n1
active: [11] 10.4 µM | [3] 5.85 µM | [5] 16.5 µM | [12] 16.5 µM | [6] 7.43 µM
inactive: [2] | [15] | [7]

N#Cc1c(O)c2c(-c3ccc(-c4ccccc4O)cc3)csc2[nH]c1=O
inactive: [13]
active: [14] 4.82 µM and 8.79 µM | [16] 9.61 µM | [7] 8.57 µM | [17] 2.21 µM

CC=CC1=C(C(=O)O)N2C(=O)[C@H](NC(=O)[C@H](N)c3ccc(O)cc3)[C@@H]2SC1
inactive: [11] | [2] | [3] | [4] | [5] | [12] | [6] | [7]

CC(O)C1C(=O)N2C(C(=O)O)=C(SC3CNC(C(=O)N(C)C)C3)C(C)C12 (stereo not given)
inactive: [7]

CN[C@H]1CCc2cc(OC)c(OC)c(OC)c2-c2ccc(OC)c(=O)cc21
active: [2] 0.208 µM | [15] 0.104 µM
inactive: [4] | [5] | [7]

O=c1c2ccccc2nc2n1CCc1c-2[nH]c2ccccc12
active: [18] 56.2 µM | [13] 42.9 µM | [19] 26.7 µM | [14] 24.1 µM | [7] 30.4 µM

COc1cc2c(cc1-c1c(C)noc1C)ncc1[nH]c(=O)n([C@H](C)c3ccccn3)c12
inactive: [17]

O=C(O)Cn1nnc(-c2cc(N3CCC(Oc4cc(F)ccc4Br)CC3)no2)n1
active: [17] 27.8 µM
